What all share (test): yeast three-hybrid, YBZ-1, SC-Leu-His + 0.5 mM 3-AT, 4 days
What all share (conditions): tags: N-Gal4 AD-HA kept; label: inside an RPR1-promoter hybrid RNA with tandem MS2 sites; ssRNA

In one test the target is T1, PUM1 PUF domain R6-DFE (Homo sapiens, UniProt Q14671 828-1176, N1043D;Y1044F;Q1047E).
T1 sequence: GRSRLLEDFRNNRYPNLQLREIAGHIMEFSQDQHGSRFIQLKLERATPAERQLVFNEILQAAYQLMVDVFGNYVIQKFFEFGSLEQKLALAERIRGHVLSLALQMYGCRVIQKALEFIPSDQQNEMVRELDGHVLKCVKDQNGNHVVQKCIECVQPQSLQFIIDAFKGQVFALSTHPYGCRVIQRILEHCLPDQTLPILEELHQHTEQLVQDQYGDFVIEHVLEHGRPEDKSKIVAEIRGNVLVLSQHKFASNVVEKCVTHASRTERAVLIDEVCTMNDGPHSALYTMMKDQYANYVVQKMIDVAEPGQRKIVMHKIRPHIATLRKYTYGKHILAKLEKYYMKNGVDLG
The method, boiled down: (§1)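 Repeat regions from input (SC-Leu) and selection (SC-Leu-His + 0.5 mM 3-AT) plates were PCR-amplified and Illumina-sequenced after four days of growth. The cells were strain YBZ-1 with a LexA–MS2 coat fusion and a HIS3 reporter, co-expressing Pumilio-1 PUF domain libraries and matching RNA elements from a centromeric plasmid. The interaction score is the log change in variant frequency from input to selection, taken in log2 with a pseudocount of 1 for absent variants.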

The target in a further test is PUM1 PUF domain R4-GRN (Homo sapiens, UniProt Q14671 828-1176, N971G;H972R;Q975N). The method, boiled down: as §1
Another test addresses PUM1 PUF domain R4-APF (Homo sapiens, UniProt Q14671 828-1176, N971A;H972P;Q975F). In outline: as §1
For the next test, the target named is PUM1 PUF domain R3-VYW (Homo sapiens, UniProt Q14671 828-1176, C935V;R936Y;Q939W). In outline: as §1
A further test has as its target PUM1 PUF domain R5-FRM (Homo sapiens, UniProt Q14671 828-1176, C1007F;Q1011M). The method, boiled down: as §1
The target in the next test is PUM1 PUF domain R5-GMR (Homo sapiens, UniProt Q14671 828-1176, C1007G;R1008M;Q1011R). The method, boiled down:
as §1

The target of another test is PUM1 PUF domain R8-TYK (Homo sapiens, UniProt Q14671 828-1176, N1122T;Q1126K). In outline: as §1
PUM1 PUF domain R8-TYK, sequence (Q14671 828-1176 N1122T/Q1126K): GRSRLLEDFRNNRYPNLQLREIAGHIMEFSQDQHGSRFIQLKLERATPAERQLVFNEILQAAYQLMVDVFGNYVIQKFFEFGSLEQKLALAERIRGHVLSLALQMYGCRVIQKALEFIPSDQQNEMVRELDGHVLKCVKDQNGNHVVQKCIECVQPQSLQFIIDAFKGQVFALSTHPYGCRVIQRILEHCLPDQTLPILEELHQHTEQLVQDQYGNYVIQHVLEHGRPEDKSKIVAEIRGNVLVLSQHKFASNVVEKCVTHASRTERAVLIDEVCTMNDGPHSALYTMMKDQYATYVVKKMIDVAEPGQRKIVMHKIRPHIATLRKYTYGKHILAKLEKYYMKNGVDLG
The next test addresses PUM1 PUF domain R7-KRL (Homo sapiens, UniProt Q14671 828-1176, S1079K;N1080R;E1083L). In outline:
as §1

A further test concerns the target PUM1 PUF domain R3-RVA (Homo sapiens, UniProt Q14671 828-1176, C935R;R936V;Q939A). The method, boiled down:
as §1

A further test deals with PUM1 PUF domain R2-GWF (Homo sapiens, UniProt Q14671 828-1176, N899G;Y900W;Q903F). The method, boiled down:
as §1

Data on eight sequences can be found in PMC8384837, “Expanding the binding specificity for RNA recognition by a PUF domain”.

PUM1 PUF domain R5-GMR, sequence (Q14671 828-1176 C1007G/R1008M/Q1011R): as the sequence (Q14671 828-1176 N1122T/Q1126K) above, with C180G, R181M, Q184R, T295N, K299Q counted along it

For the sequence “GGCUAGAACUAGUGGAUCCCCCGGCGCCCGGCGGCUCGAGCCCGGGUAAGUGGAAAUAGUCUGCAUGCCGCCGGGCGCCAUGCCUGCAGGUCGACUCUAGAAAACAUG”, the binding signal in the test with PUM1 PUF domain R6-DFE was 2.5 log2 enrichment (interaction score). On to “GGCUAGAACUAGUGGAUCCCCCGGCGCCCGGCGGCUCGAGCCCGGGUAAGUGUAAAUAGUCUGCAUGCCGCCGGGCGCCAUGCCUGCAGGUCGACUCUAGAAAACAUG”, for which the binding signal with PUM1 PUF domain R4-GRN is 2.76 log2 enrichment (interaction score); in the test with PUM1 PUF domain R4-APF it was 3.52 log2 enrichment (interaction score); in the test with PUM1 PUF domain R3-VYW, 6.32 log2 enrichment (interaction score); with PUM1 PUF domain R5-FRM it was 3.16 log2 enrichment (interaction score); with PUM1 PUF domain R5-GMR, 0.88 log2 enrichment (interaction score); in the test with PUM1 PUF domain R8-TYK, 2.62 log2 enrichment (interaction score). As for “GGCUAGAACUAGUGGAUCCCCCGGCGCCCGGCGGCUCGAGCCCGGGUAAGUUUAAAUAGUCUGCAUGCCGCCGGGCGCCAUGCCUGCAGGUCGACUCUAGAAAACAUG”, the binding signal in the test with PUM1 PUF domain R7-KRL is 5.24 log2 enrichment (interaction score). As to “GGCUAGAACUAGUGGAUCCCCCGGCGCCCGGCGGCUCGAGCCCGGGUAAGUGUCAAUAGUCUGCAUGCCGCCGGGCGCCAUGCCUGCAGGUCGACUCUAGAAAACAUG”, the binding signal in the test with PUM1 PUF domain R5-FRM was 2.1 log2 enrichment (interaction score); in the test with PUM1 PUF domain R5-GMR, 3.28 log2 enrichment (interaction score). With “GGCUAGAACUAGUGGAUCCCCCGGCGCCCGGCGGCUCGAGCCCGGGUAAGUGUAAGUAGUCUGCAUGCCGCCGGGCGCCAUGCCUGCAGGUCGACUCUAGAAAACAUG”, the binding signal with PUM1 PUF domain R3-RVA is 0.81 log2 enrichment (interaction score). In the case of “GGCUAGAACUAGUGGAUCCCCCGGCGCCCGGCGGCUCGAGCCCGGGUAAGGGUAAAUAGUCUGCAUGCCGCCGGGCGCCAUGCCUGCAGGUCGACUCUAGAAAACAUG”, in the test with PUM1 PUF domain R8-TYK, the binding signal was 3.38 log2 enrichment (interaction score). Regarding “GGCUAGAACUAGUGGAUCCCCCGGCGCCCGGCGGCUCGAGCCCGGGUAAGUGUUAAUAGUCUGCAUGCCGCCGGGCGCCAUGCCUGCAGGUCGACUCUAGAAAACAUG”, in the test with PUM1 PUF domain R5-GMR, the binding signal was 1.23 log2 enrichment (interaction score).

On to “GGCUAGAACUAGUGGAUCCCCCGGCGCCCGGCGGCUCGAGCCCGGGUAAGUGUAAAAAGUCUGCAUGCCGCCGGGCGCCAUGCCUGCAGGUCGACUCUAGAAAACAUG”, for which the binding signal in the test with PUM1 PUF domain R2-GWF was 3.4 log2 enrichment (interaction score).
